Several values for one entry are separate records, joined by “and”; a condition that tells them apart may be missing. Identical values can stand only once. About 2,600 (0.7%) of roughly 370,000 compounds were called active. This excerpt belongs to a sample that is enriched for actives. Unmarked numbers belong to inactive results.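 Rule for the calls: active = inhibition above a cutoff: mean of compounds within the control limits plus 3 SD of those (cut at about 17% in these data); inactive = the rest.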

Sequence of Sialate O-acetylesterase (Homo sapiens) (Q9HAT2 whole entry, looked up): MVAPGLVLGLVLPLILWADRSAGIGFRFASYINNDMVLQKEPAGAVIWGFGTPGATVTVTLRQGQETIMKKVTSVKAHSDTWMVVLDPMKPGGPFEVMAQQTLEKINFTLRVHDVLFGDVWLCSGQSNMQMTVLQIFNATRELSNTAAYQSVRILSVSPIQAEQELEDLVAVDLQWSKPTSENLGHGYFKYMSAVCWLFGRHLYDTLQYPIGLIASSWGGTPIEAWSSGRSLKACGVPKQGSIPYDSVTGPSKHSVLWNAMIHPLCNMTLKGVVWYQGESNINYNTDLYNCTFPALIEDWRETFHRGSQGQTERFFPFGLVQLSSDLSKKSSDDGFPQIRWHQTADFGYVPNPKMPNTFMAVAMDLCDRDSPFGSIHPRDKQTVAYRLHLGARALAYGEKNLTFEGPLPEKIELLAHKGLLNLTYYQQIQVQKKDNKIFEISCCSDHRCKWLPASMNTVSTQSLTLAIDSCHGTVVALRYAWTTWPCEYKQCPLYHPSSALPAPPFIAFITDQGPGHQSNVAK

The test addresses Sialate O-acetylesterase (Homo sapiens) (UniProt Q9HAT2). The test can be described thus: human SIAE inhibitors, primary screen, biochemical, fluorescence polarization, FP-Rh probe, 1536-well HTS (AID 1053197).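 Note: 0% = plate median of compound wells and 100% = probe without SIAE protein.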 The following applies: SIAE FP-Rh probe binding, at 9.66 µM, stronger effect = higher value.
For `Cc1cc(C(=O)OCC(=O)Nc2c(F)cccc2F)c(C)n1C1CC1`, the inhibition is -0.24%.

As to `COC(=O)COc1cc(C)cc2oc(=O)c3c(c12)CCCC3`, the inhibition is -2.75%.

As for `Nc1ccc(C(=O)N/N=C2/CN3CCC2CC3)cc1`, the inhibition was 21.4% (active).

Regarding `Cc1cc(C=C2C(=O)NC(=O)NC2=O)c(C)n1-c1ccncc1`, the inhibition was 17.8% (active).

Take `O=c1[nH]c(=S)n(C2CC2)c(O)c1/C=N/N1CCOCC1`: the inhibition is -9.2%.

`CO[C@H]([C@H](C)/C=C/N(C)C=O)[C@@H](C)C(=O)CC[C@H](C)[C@H](O)[C@H](C)[C@H]1OC(=O)/C=C/C(C)=C/[C@H](O)[C@H](OC)C[C@@H]2C=CC[C@@H](C[C@H](OC)[C@@]3(CO3)[C@@H](OC)C[C@@H](OC)[C@@H]1C)O2`: the inhibition was 9.94%.

Take `Cc1cccc(-n2c(O)c(/C=N/N3CCOCC3)c(=O)[nH]c2=S)c1`: the inhibition was 1.16%.

As to `CCN(CC)C(=O)c1ccc(NC(=O)c2sccc2-c2ccccc2)cc1`, the inhibition was -4.91%.

Regarding `COC(=O)C1=C(c2ccc(F)cc2OCc2ccccc2)C[C@@H]2CC[C@H]1N2C(=O)NCc1ccc2[nH]ccc2c1`, the inhibition is -4.35%.

For `CC(C)c1ccc(-n2c(O)c(/C=N/N3CCOCC3)c(=O)[nH]c2=S)cc1`, the inhibition was 24.9% (active).

For the compound `c1cc2c(c(NC3=NCCCS3)c1)CCCC2`, the inhibition is 2.24%.

With `CN(C)C(=O)Oc1cc(OC(=O)N(C)C)cc(C(O)CNC(C)(C)C)c1` (stereo not given), the inhibition is -1.59% and 2.18%.

As for `Cc1ccnc(-n2c(C)cc(/C=C3\C(=O)NC(=S)N(C)C3=O)c2C)c1`, the inhibition was 0.93%.

In the case of `CCOC(=O)C1(CCc2ccccc2)CCN(Cc2ccco2)CC1`, the inhibition is 2.93%.

As to `O=S(=O)(c1ccccc1)N1CCC2CCNC2C1` (stereo not given), the inhibition is -2.28%.

The values above are taken from PubChem BioAssay AID1053197 (The Scripps Research Institute Molecular Screening Center, 2014).
